Experiment [1] is described as follows: StAR promoter reporter inhibitors, counter-screen for LRH-1 inverse agonist project, cell-based, luminescence, high throughput (AID 651611; in the data active = inhibition above about 28%). The note with it: StAR promoter luciferase reporter counterscreen, at 3.6 µM, active compounds read high.
Experiment [2] has as its target Nuclear receptor subfamily 5 group A member 2 (Homo sapiens) (UniProt O00482). Kind of experiment: NR5A2 activity suppression in reporter cells – cell-based, luminescence, confirmation (AID 651613; in the data active = inhibition above about 42%;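 also: HEK293T cells co-transfected with LRH-1 and StAR promoter luciferase reporter; 0% = vehicle wells and 100% = parental cells lacking receptor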). The note with it: cell-based LRH-1 luciferase reporter, inverse agonism; at 3.6 µM; active compounds read high. For orientation: In a reporter assay the amount or activity of a reporter protein is the signal.

Experiment [3] addresses Steroidogenic factor 1 (Homo sapiens) (UniProt Q13285). Kind of experiment: inverse agonism at SF1 nuclear receptor – cell-based, luminescence, high throughput, counter-screen for LRH-1 inverse agonist project (AID 651614; in the data active = inhibition above about 44%;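 also: cells cotransfected with StAR promoter reporter and SF1 expression vector; 0% = vehicle on cells with receptor and 100% = vehicle on cells lacking receptor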). The note with it: cell-based SF1 luciferase reporter, at 3.6 µM, active compounds read high. (In general: A counterscreen serves to expose hits that act by an unwanted route or on another target.)

Experiment [4] can be described thus: compounds suppressing VP16-driven luciferase signal – cell-based, luminescence, high throughput, counter-screen for LRH-1 inverse agonist project (AID 651615). The note with it: Gal4-VP16 luciferase reporter cells, at 3.6 µM, active compounds read high.

A number with no mark means an inactive call. Active and inactive are the calls of the source. Rule as the data show it, unless noted: active = inhibition above about 33%; inactive = the rest.

The values below come from PubChem BioAssay.

Chain of Steroidogenic factor 1 (Homo sapiens) (Q13285 whole entry, looked up): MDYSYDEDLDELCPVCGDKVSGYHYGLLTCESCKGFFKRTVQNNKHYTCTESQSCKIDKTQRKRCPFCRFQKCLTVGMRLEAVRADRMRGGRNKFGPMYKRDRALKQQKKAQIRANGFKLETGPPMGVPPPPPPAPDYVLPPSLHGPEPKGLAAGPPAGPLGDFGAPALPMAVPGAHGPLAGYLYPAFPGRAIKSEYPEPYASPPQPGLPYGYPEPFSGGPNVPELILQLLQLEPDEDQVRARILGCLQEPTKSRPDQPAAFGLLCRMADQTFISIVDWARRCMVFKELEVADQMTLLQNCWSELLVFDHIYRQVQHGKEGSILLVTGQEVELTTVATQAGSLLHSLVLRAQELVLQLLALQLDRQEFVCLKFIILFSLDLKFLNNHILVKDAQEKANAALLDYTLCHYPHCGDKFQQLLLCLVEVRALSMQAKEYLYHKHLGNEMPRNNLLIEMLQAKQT
Chain of Nuclear receptor subfamily 5 group A member 2 (Homo sapiens) (O00482 whole entry, looked up): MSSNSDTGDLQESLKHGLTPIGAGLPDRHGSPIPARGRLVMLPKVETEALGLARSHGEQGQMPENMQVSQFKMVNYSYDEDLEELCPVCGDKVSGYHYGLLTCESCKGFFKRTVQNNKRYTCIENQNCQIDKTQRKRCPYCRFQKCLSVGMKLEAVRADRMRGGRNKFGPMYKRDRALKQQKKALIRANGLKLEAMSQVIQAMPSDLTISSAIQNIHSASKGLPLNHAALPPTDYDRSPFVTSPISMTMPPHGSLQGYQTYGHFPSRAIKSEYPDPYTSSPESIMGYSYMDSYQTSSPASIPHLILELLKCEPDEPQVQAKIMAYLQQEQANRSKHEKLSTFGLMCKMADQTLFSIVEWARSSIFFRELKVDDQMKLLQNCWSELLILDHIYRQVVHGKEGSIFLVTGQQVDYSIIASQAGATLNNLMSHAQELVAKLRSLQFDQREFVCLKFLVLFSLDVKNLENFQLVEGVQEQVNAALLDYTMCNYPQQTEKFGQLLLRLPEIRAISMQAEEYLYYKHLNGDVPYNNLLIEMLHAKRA

In the case of `COc1cc2c(=O)[nH]c3cc([N+](=O)[O-])ccc3c2cc1[N+](=O)[O-]`, the inhibition in experiment [1] was -3.92%; in experiment [2], 64.6% (active); in experiment [3] it was 56.6% (active); in experiment [4], -22.2%.
Turning to `Cc1onc(-c2ccccc2Cl)c1-c1nc(-c2ccncc2)no1`, the inhibition was 7.38% in experiment [1], 58.1% (active) in experiment [2], 52.9% (active) in experiment [3] and 18.2% in experiment [4].
For `CCN(CC)S(=O)(=O)c1ccc(N2CCOCC2)c(NC(=O)c2[nH]c(C)c(C(C)=O)c2C)c1`, the inhibition in experiment [1] was 61.6% (active); in experiment [2], 51.5% (active); in experiment [3] it was 25.8%; in experiment [4], -200%.
With `O=C(COC(=O)c1cccc(O)c1)Nc1ccc(N2CCOCC2)cc1`, the inhibition in experiment [1] was 13.6%; in experiment [2] it was 54.3% (active); in experiment [3], 54.6% (active); in experiment [4] it was -6.64%.
For the molecule `CC(C)(C)C(=O)N1CCN(c2ccc(NC(=O)c3ccc([N+](=O)[O-])o3)cc2)CC1`, the inhibition is 11.1% in experiment [1], 59.7% (active) in experiment [2], 68.6% (active) in experiment [3] and -12.6% in experiment [4].
The like results for `COc1cc(-c2noc(C)c2-c2ccc(N(C)C)nc2)cc(OC)c1OC` were, in that order, 58.7% (active), 53% (active), 63.2% (active) and -0.05%.
For the molecule `Cc1ccnc2nc(C(=O)OCC(=O)Nc3ccc([N+](=O)[O-])cc3Br)nn12`, the inhibition was 9.71% in experiment [1], 38.9% in experiment [2], 32.1% in experiment [3] and -0.95% in experiment [4].
Take `CC(C(=O)OCC(=O)Nc1ccc2c(c1)OCO2)N1C(=O)c2ccccc2C1=O` (stereo not drawn): the inhibition in experiment [1] is -2.26%; in experiment [2], 49.2% (active); in experiment [3] it was 48.2% (active); in experiment [4] it was -12.4%.
Regarding `COc1cc2c(cc1OC)CN(C(=O)CN1C(=O)NC3(CCC(C)CC3)C1=O)CC2` (stereo not drawn), the inhibition is 11.1% in experiment [1], 46% (active) in experiment [2], 46.4% (active) in experiment [3] and 7.61% in experiment [4].
`O=C(CN1CCN(S(=O)(=O)c2cc(Cl)ccc2Cl)CC1)Nc1ccc2c(c1)OCCO2`: the inhibition in experiment [1] is 19%; in experiment [2], 59.6% (active); in experiment [3] it was 59.1% (active); in experiment [4], -3.13%.
Turning to `Fc1ccc(Br)cc1SCCc1ccncc1`, the inhibition in experiment [1] was 1.89%; in experiment [2], 45.7% (active); in experiment [3] it was 34.9%; in experiment [4], -2.36%.
As to `O=c1cc(C2CCCCC2)[nH]c(=O)[nH]1`, the inhibition in experiment [1] was 10.2%; in experiment [2] it was 48.1% (active); in experiment [3] it was 48% (active); in experiment [4] it was 2.19%.
The like results for `COc1cc(C(=O)NC2CCN(C)CC2)ccc1Nc1ncc2c(n1)N(C1CCCCC1)CCC(=O)N2C` were, in that order, 60.6% (active), 54.4% (active), 40% and -159%.
Consider `CC(=O)c1ccc(NC(=O)CSC2=NS(=O)(=O)c3cc(Cl)ccc3N2)cc1`, for which the inhibition is 7.81% in experiment [1], 43.6% (active) in experiment [2], 44.5% (active) in experiment [3] and -9.28% in experiment [4].
Regarding `CC(=O)Nc1ccc(N=c2cc([N+](=O)[O-])cc(Cl)n2O)cc1`, the inhibition was 14.3% in experiment [1], 59.6% (active) in experiment [2], 57.8% (active) in experiment [3] and -3.98% in experiment [4].
Regarding `COc1cc2c(OC(C)=O)c3c(c(-c4ccc5c(c4)OCO5)c2cc1OC)C(=O)OC3`, the inhibition in experiment [1] was 55.8% (active); in experiment [2] it was 35.4%; in experiment [3], 36.2%; in experiment [4] it was 34.7% (active).
As to `Nc1nc2ccccc2cc1C(=O)NCc1ccc(-c2ccccc2)cc1`, the inhibition in experiment [1] is 24.6%; in experiment [2] it was 59.4% (active); in experiment [3], 58.6% (active); in experiment [4] it was 55.9% (active).
Regarding `CCc1ccc2oc(C(=O)NCc3ccncc3)c(C)c2c1`, the inhibition in experiment [1] is -4.67%; in experiment [2], 53.2% (active); in experiment [3] it was 61% (active); in experiment [4] it was 6.18%.
Regarding `CCOc1ccc(NC(=O)CN2C(=O)NC(C)(c3ccc(OC(F)F)cc3)C2=O)cc1` (stereo not drawn), the inhibition in experiment [1] is 18.8%; in experiment [2], 62.6% (active); in experiment [3], 59.2% (active); in experiment [4], -30.5%.
As to `CNC(=O)c1cccc(NC(=O)c2cc(-c3ccccc3)nc3c2cnn3C(C)C)c1`, the inhibition in experiment [1] is 29.4% (active); in experiment [2], 51.7% (active); in experiment [3] it was 49.4% (active); in experiment [4] it was -19.8%.
As for `O=[N+]([O-])c1ccc(N2CCCC2)cc1N1CCCC1`, the inhibition in experiment [1] is 9.77%; in experiment [2], 56.8% (active); in experiment [3] it was 60.4% (active); in experiment [4] it was 8.32%.
On to `CC(=O)Nc1ccc(NC(=O)CSc2ccc(-c3ccco3)nn2)cc1`, for which the inhibition in experiment [1] was 16.1%; in experiment [2], 49.4% (active); in experiment [3] it was 44.7% (active); in experiment [4], -18.3%.
Regarding `CC1(C)CC(=O)C=C(c2ccc3ncccc3c2)C1`, the inhibition is 13.7% in experiment [1], 52.2% (active) in experiment [2], 52.9% (active) in experiment [3] and 14.3% in experiment [4].
Consider `CC(=O)/C(=N/Nc1ccccc1[N+](=O)[O-])N1CCCc2ccccc21`, for which the inhibition in experiment [1] was 17.5%; in experiment [2], 49.2% (active); in experiment [3], 52.1% (active); in experiment [4], 22.7%.
The like results for `COc1cc2c(cc1OC)C(c1ccc(-c3ccc(Cl)cc3Cl)o1)=NCC2` were, in that order, 36.4% (active), 58.4% (active), 61% (active) and 62.5% (active).
`O=C(Nc1cccnc1)c1ccc([N+](=O)[O-])o1`: the inhibition in experiment [1] was 27.2%; in experiment [2] it was 61.9% (active); in experiment [3], 58.5% (active); in experiment [4], -15.2%.
Regarding `CS(=O)(=O)N1CCc2cc(-c3csc(NC(=O)Cc4cccs4)n3)ccc21`, the inhibition is 12.6% in experiment [1], 53.8% (active) in experiment [2], 39.9% in experiment [3] and 42.8% (active) in experiment [4].

Broadly, the inhibition is the change of the read-out against control, counted positive when it falls.
